# Laboratory results as given in PubChem BioAssay.
# Values joined by “and” are separate entries in the source; they are usually repeats but may differ in a detail not shown here. Equal entries are not always repeated. More than one record can exist for a structure, and the calls need not agree. Active and inactive are the calls of the source. Unless noted, how the calls were made is not given here.
# Columns and labels:
# [1] = system: Wnt5a (protein binding on small-molecule microarray); experiment: small molecules binding Wnt5a protein – biophysical, small-molecule microarray, 635/667 nm fluorescence, primary screen (AID 1142); conditions: 635 nm fluorescence, higher = more signal;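 further: fluorescence read at 667 nm with signal to noise per printed feature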
# [2] = ATP-based viability of Huh7 replicon cells – cell-based, CellTiter-Glo luminescence, basal, 48 h, cytotoxicity control for HCV replication inhibitor project, primary screen (AID 1143); conditions: higher = more signal, called active from +8 up or from −8 down;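 further: Huh7 hepatoma cells carrying a hepatitis C replication reporter with no stimulus; test concentration not given here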
# [3] = Pseudomonas biofilm growth suppression – PAO1 strain, BacTiter-Glo luminescence, LB-PBS, primary screen (AID 1144); conditions: P. aeruginosa PAO1 biofilm, 12 h, higher = more signal
# [4] = basal CRE-LacZ reporter activity in PC12 – cell-based, unstimulated, primary screen (AID 1145); conditions: no forskolin, luminescence, 4.5 h, higher = more signal, called active from +8 up or from −8 down
# [5] = forskolin-driven CRE-LacZ activity in PC12 – cell-based, CRE-LacZ reporter, forskolin-stimulated, primary screen (AID 1146); conditions: luminescence, 4.5 h, higher = more signal, called active from +8 up or from −8 down;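 further: PC12 cells with 6xCRE LacZ reporter stimulated by forskolin 10 µM; beta-galactosidase reporter signal reflecting CREB driven transcription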
# [6] = target: Streptavidin (Streptomyces avidinii) (UniProt P22629); experiment: compounds binding control protein streptavidin – biophysical, small-molecule microarray, 635/667 nm fluorescence, artefact control for SMM compound annotation, primary screen (AID 1147); conditions: higher = more signal;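 further: signal reflects streptavidin binding to arrayed compounds as a control protein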
# [7] = probe aInhba binding on compound microarray – biochemical, small-molecule microarray, 635/667 nm fluorescence, primary screen (AID 1148); conditions: higher = more signal;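 further: score merges 667nm spot fluorescence with signal-to-noise for antibody binding to printed compounds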
# Torsin-1A (Homo sapiens) [8] = target: Torsin-1A (Homo sapiens) (UniProt O14656); experiment: TOR1A wild-type binding on microarray – cell lysate, small-molecule microarray, lysate, 635/667 nm, primary screen (AID 1149); conditions: COS7 hTOR1A-WT lysate, 635 nm fluorescence, higher = more signal
# Torsin-1A (Homo sapiens) [9] = target: Torsin-1A (Homo sapiens) (UniProt O14656); experiment: torsin A mutant lysate binding on microarrays – cell lysate, small-molecule microarray, COS7 lysate, 635/667 nm fluorescence, primary screen (AID 1150); conditions: COS7 hTOR1A mutant lysate, 635 nm fluorescence, higher = more signal;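 further: score pools 667 nm emission and signal to noise measuring lysate protein binding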
# [10] = system: Sonic hedgehog protein (Shh); experiment: Sonic hedgehog microarray binding compounds – biochemical, small-molecule microarray, 635/667 nm fluorescence, primary screen (AID 1151); conditions: 635 nm fluorescence, higher = more signal;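 further: Shh protein binding to compounds spotted on small-molecule microarray slides; score combines spot fluorescence intensity with signal-to-noise across triplicate slides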
# [11] = optical density shifts of acrAB sulA E. coli – strain DRC41, OD650, 48 h, E. coli filamentation inducer project, primary screen (AID 1152); conditions: higher = more signal, called active from +8 up or from −8 down;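 further: E. coli MC1000 strain DRC41 lacking acrAB efflux pump and sulA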
# [12] = probe aLefty1 binding on compound microarray – biochemical, small-molecule microarray, 635/667 nm fluorescence, primary screen (AID 1153); conditions: higher = more signal;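 further: score merges spot fluorescence with signal-to-noise ratio from the scanned slide images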
# [13] = plasmodial surface anion channel blockers, osmotic lysis – cell-based, P. falciparum Indochina, OD700, 1 h, primary screen (AID 1154); conditions: P. falciparum Indochina infected RBC osmotic lysis, higher = more signal, called active from +8 up or from −8 down
# [14] = plasmodial surface anion channel blockers, osmotic lysis – cell-based, P. falciparum Indochina, OD700, 2 h, primary screen (AID 1155);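 further: lysis reports solute entry through the parasite surface anion channel PSAC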; conditions: P. falciparum Indochina infected erythrocytes, higher = more signal, called active from +8 up or from −8 down
# [15] = changes in parasitized red cell lysis, either direction – P. falciparum Indochina, OD700, 3 h, PSAC antagonist project, primary screen (AID 1156); conditions: P. falciparum-infected erythrocytes, osmotic lysis, higher = more signal, called active from +8 up or from −8 down
# [16] = plasmodial surface anion channel blockers, osmotic lysis – cell-based, P. falciparum Indochina, OD700, 18 h, primary screen (AID 1157); conditions: P. falciparum Indochina infected erythrocytes, osmotic lysis OD700, 18 h; higher = more signal, called active from +8 up or from −8 down
# [17] = S6 kinase pathway phospho-S6 level changes – cell-based, A549, cytoblot, luminescence, serum-stimulated, primary screen (AID 1158); conditions: 5 h, higher = more signal;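 further: serum-stimulated A549 lung adenocarcinoma cells; signal is phosphorylated S6 detected by cytoblot immunostaining with HRP secondary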
# [18] = target: NADPH oxidase 2 (Homo sapiens) (UniProt P04839); experiment: compounds shifting NOX2 Amplex Red fluorescence – cell-based, HEK293-NOX2, PMA-stimulated, NOX inhibitor project, primary screen (AID 1159); conditions: 45 min, higher = more signal, called active from +8 up or from −8 down; further: test concentration not given here
# [19] = target: NADPH oxidase 4 (Homo sapiens) (UniProt Q9NPH5); experiment: compounds shifting NOX4 Amplex Red fluorescence – cell-based, HEK293-NOX4, tetracycline-induced, NOX inhibitor project, primary screen (AID 1160); conditions: HEK293-NOX4, Amplex Red H2O2 fluorescence, 45 min; higher = more signal, called active from +8 up or from −8 down
# [20] = target: NADPH oxidase 5 (Homo sapiens) (UniProt Q96PH1); experiment: compounds shifting NOX5 Amplex Red fluorescence – cell-based, HEK293-NOX5, NOX inhibitor project, primary screen (AID 1161); conditions: HEK293-NOX5, ionomycin, 45 min, higher = more signal
# Sequence of NADPH oxidase 5 (Homo sapiens) (Q96PH1 whole entry, looked up): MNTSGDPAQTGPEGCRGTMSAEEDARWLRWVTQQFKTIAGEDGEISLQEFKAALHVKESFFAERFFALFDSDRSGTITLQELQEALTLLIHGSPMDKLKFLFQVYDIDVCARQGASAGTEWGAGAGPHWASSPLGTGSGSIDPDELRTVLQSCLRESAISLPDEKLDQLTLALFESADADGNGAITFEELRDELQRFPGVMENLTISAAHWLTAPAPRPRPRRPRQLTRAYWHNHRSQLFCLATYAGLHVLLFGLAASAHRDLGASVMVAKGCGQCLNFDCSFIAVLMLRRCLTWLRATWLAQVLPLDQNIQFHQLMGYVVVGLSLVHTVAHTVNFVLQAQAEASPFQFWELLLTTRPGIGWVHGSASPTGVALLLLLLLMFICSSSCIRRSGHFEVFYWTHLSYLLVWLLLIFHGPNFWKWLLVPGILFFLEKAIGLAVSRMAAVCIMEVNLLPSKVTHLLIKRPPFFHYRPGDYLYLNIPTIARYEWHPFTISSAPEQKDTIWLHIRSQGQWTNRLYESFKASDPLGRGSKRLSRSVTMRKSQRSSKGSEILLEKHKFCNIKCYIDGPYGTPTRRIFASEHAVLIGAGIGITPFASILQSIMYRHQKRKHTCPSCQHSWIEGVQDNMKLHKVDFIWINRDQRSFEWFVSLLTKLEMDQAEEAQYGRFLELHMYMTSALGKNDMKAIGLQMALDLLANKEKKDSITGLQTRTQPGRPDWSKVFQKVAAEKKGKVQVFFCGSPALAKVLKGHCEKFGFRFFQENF
# Sequence of NADPH oxidase 2 (Homo sapiens) (P04839 whole entry, looked up): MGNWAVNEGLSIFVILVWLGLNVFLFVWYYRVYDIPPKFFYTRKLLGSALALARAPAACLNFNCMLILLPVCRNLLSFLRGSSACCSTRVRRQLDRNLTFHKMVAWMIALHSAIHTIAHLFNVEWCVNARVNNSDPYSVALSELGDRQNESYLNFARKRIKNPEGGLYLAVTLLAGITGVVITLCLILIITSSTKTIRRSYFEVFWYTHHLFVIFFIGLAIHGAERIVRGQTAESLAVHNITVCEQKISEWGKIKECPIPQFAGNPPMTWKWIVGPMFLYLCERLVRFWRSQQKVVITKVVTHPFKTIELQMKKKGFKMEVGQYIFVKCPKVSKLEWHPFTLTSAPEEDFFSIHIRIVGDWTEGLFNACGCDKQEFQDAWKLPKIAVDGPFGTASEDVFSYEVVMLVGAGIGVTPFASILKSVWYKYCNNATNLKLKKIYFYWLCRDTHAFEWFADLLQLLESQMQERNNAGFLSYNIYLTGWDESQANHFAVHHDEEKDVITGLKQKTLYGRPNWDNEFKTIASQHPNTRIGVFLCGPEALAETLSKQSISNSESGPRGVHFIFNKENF
# Sequence of Torsin-1A (Homo sapiens) (O14656 whole entry, looked up): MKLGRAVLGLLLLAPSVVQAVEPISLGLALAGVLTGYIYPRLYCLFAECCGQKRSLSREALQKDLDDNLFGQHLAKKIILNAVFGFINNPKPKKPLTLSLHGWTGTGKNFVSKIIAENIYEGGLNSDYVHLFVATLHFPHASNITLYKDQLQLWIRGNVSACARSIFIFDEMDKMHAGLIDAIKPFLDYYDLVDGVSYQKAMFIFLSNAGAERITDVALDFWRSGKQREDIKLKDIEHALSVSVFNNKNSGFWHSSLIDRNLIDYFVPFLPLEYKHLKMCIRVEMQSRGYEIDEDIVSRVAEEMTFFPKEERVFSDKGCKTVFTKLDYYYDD
# Sequence of Streptavidin (Streptomyces avidinii) (P22629 whole entry, looked up): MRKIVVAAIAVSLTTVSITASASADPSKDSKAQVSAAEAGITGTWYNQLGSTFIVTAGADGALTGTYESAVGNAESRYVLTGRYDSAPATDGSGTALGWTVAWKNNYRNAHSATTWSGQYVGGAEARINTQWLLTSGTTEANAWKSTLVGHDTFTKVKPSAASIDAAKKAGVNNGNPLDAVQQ
# Sequence of NADPH oxidase 4 (Homo sapiens) (Q9NPH5 whole entry, looked up): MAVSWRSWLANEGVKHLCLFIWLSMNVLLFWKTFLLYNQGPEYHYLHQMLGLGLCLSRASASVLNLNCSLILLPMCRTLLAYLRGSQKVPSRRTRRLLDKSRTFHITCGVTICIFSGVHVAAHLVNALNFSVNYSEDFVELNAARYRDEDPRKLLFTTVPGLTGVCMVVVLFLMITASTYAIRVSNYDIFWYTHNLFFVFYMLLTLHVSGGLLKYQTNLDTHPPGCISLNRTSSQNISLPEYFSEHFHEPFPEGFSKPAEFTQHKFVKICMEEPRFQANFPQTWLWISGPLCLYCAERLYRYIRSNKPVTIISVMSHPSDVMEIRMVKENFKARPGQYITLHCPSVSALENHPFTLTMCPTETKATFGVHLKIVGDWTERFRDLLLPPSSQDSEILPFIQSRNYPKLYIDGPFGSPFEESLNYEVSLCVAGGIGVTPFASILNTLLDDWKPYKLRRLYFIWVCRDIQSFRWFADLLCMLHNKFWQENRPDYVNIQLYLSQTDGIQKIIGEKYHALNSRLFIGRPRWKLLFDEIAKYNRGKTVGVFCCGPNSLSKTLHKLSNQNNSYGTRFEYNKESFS
Structure (SMILES),composite z-score [1],z-score [2],z-score [3],z-score [4],z-score [5],composite z-score [6],composite z-score [7],composite z-score (Torsin-1A (Homo sapiens) [8]),composite z-score (Torsin-1A (Homo sapiens) [9]),composite z-score [10],z-score [11],composite z-score [12],z-score [13],z-score [14],z-score [15],z-score [16],z-score [17],z-score [18],z-score [19],z-score [20]
CCCNC(=O)OC[C@H]1O[C@H](CCON=C(C)CCN2CCc3nc(-c4ccccc4)c(-c4ccccc4)cc3C2)C=C[C@@H]1Oc1ccc(OC)cc1,0.156,-0.81 (inactive),-0.158 (inactive),2.49 (inactive),-0.113 (inactive),0.114,-0.152,0.479,0.302,0.449,-1.29 (inactive),-0.0054,1.77 (inactive),0.454 (inactive),0.571 (inactive),0.441 (inactive),0.0851,-0.473 (inactive),-2.55 (inactive),-2.17
C=CCN(CCCC)C(=O)C1N(c2ccc(CCO)cc2)C(=O)C2C(C(=O)O)C3C=CC21O3 (stereo not given),-0.612 and -0.135,-0.544 (inactive) and -0.336 (inactive),-0.353 (inactive) and -1.38 (inactive),-0.224 (inactive) and 0.0524 (inactive),-0.153 (inactive) and 0.323 (inactive),-1.29 and -2.12,-0.389 and -0.409,-2.4 and -3.13,-1.86 and -3.82,-1.43 and -2.14,0.516 (inactive) and 1.32 (inactive),-0.103 and 0.778,-0.245 (inactive) and 0.903 (inactive),-0.186 (inactive) and -0.13 (inactive),-0.874 (inactive) and -0.244 (inactive),0.113 (inactive) and -0.183 (inactive),0.799 and -0.202,-0.212 (inactive) and 1.49 (inactive),0.0383 (inactive) and -1.09 (inactive),-0.437 and 0.534
Cc1cc2c(nc1C)CCCN2CC(O)CN1CCCc2nc(-c3ccc(Br)cc3)ccc21 (stereo not given),0.573 and 1.08,-0.721 (inactive) and -1.07 (inactive),-0.0664 (inactive) and 0.806 (inactive),0.0167 (inactive) and 0.382 (inactive),-0.362 (inactive) and -0.274 (inactive),1.4 and 1.8,0.496 and 0.639,0.501 and 0.62,0.797 and 0.251,1.13 and 1.11,-0.402 (inactive) and -0.327 (inactive),0.585 and 0.584,12.1 (active) and 8.25 (active),1.55 (inactive) and 0.974 (inactive),1.59 (inactive) and 1.02 (inactive),0.739 (inactive) and 0.394 (inactive),0.0832 and -0.44,1.74 (inactive) and 1.1 (inactive),-1.98 (inactive) and -1.54 (inactive),-2.82 and -2.56
C=C[C@H](OC)[C@@H](O)c1ccc(OCCO)cc1,-0.181 and -0.509,-0.238 (inactive) and 0.881 (inactive),-0.354 (inactive) and -1.35 (inactive),0.833 (inactive) and -0.0533 (inactive),0.2 (inactive) and -1.46 (inactive),-1.59 and -1.75,-0.258 and -0.244,-1.15 and -1.11,-0.812 and -1.99,-0.459 and -0.143,-0.389 (inactive) and 0.805 (inactive),-0.328 and -0.147,0.749 (inactive) and 0.142 (inactive),0.305 (inactive) and 0.0012 (inactive),-0.442 (inactive) and -0.321 (inactive),0.0568 (inactive) and 0.352 (inactive),0.136 and 0.135,0.844 (inactive) and -0.354 (inactive),-1.32 (inactive) and -0.339 (inactive),-0.372 and 0.317
CCOC(=O)c1ccc(NC(=O)O[C@H]2[C@H](OC(=O)Nc3ccccc3)[C@H](OC(=O)Nc3ccccc3)[C@@H](OC)O[C@@H]2CO)cc1,0.679 and 0.445,-4.37 (inactive) and -5.71 (inactive),0.44 (inactive) and -0.118 (inactive),-0.0484 (inactive) and 0.596 (inactive),0.359 (inactive) and -1.63 (inactive),1.06 and 0.79,0.189 and 0.232,0.147 and 0.386,0.592 and 0.568,1.17 and 1.63,0.473 (inactive) and -0.33 (inactive),0.416 and 0.344,14.6 (active) and 24.1 (active),2.63 (inactive) and 11.5 (active),0.433 (inactive) and -0.123 (inactive),1.23 (inactive) and 1.89 (inactive),-0.636 and 0.647,-0.218 (inactive) and 1.15 (inactive),-0.122 (inactive) and -0.312 (inactive),-0.195 and -0.355
O=c1n(-c2ccccc2)c(=O)n2n1CC[C@@H]1C(=NOC[C@@H](O)COCc3ccco3)[C@H]3O[C@H]3[C@@H](O)[C@@H]12,0.0145 and -0.152,-2.38 (inactive) and 1.16 (inactive),-0.58 (inactive) and 0.962 (inactive),0.875 (inactive) and -0.227 (inactive),-0.218 (inactive) and 0.761 (inactive),0.312 and 0.0894,-0.0963 and -0.0407,0.716 and 0.965,0.289 and 0.457,1.7 and 0.769,-1.09 (inactive) and -0.282 (inactive),-0.0464 and -0.0626,1.17 (inactive) and 0.288 (inactive),-0.603 (inactive) and 0.191 (inactive),1.74 (inactive) and 0.238 (inactive),-2.3 (inactive) and 0.0983 (inactive),0.473 and -0.975,1.06 (inactive) and 0.176 (inactive),0.113 (inactive) and -2.01 (inactive),1.33 and -0.41
C=CCN(C(=O)C(c1cccs1)N(C(=O)/C=C\C(=O)O)c1c(Cl)cccc1CO)C(C)(C)C (stereo not given),-1.15 and -1.26,0.389 (inactive) and 0.124 (inactive),0.933 (inactive) and 1.26 (inactive),0.325 (inactive) and 0.471 (inactive),-0.386 (inactive) and -0.514 (inactive),-1.61 and -1.09,-0.341 and -0.164,-3.44 and -4.12,-3.15 and -2.91,-1.98 and -2.58,-0.773 (inactive) and -1.1 (inactive),0.045 and 0.192,0.294 (inactive) and 0.153 (inactive),-0.0344 (inactive) and -0.313 (inactive),-0.741 (inactive) and -0.659 (inactive),-0.134 (inactive) and -0.0608 (inactive),-0.483 and -0.409,0.239 (inactive) and 0.261 (inactive),-0.827 (inactive) and -0.628 (inactive),-0.328 and 0.528
CC(C)CCN1CCc2nc(-c3ccccc3)c3c(c2C1)CO[C@@H](C)C3,0.0842,0.267 (inactive),0.268 (inactive),4.64 (inactive),-0.44 (inactive),0.375,0.0173,0.509,0.471,0.827,0.842 (inactive),0.173,0.253 (inactive),0.145 (inactive),-0.895 (inactive),0.0992 (inactive),-0.768,1.12 (inactive),0.461 (inactive),0.427
CCOC(=O)CCN1C(=O)[C@H]2[C@H]3[C@H](O)[C@H](O)CC(=NNC(=O)OCC)[C@@H]3CC[C@H]2C1=O,0.201,0.0243 (inactive),-0.129 (inactive),0.796 (inactive),0.261 (inactive),-0.283,-0.0791,0.274,0.608,0.188,0.542 (inactive),-0.193,-0.48 (inactive),0.189 (inactive),-0.602 (inactive),-0.0634 (inactive),-0.494,-0.489 (inactive),0.916 (inactive),0.754
C=C[C@@H](OC)[C@H](O)c1ccc(OC)c(O)c1,0.192 and -0.0615,-0.825 (inactive) and 1.07 (inactive),0.729 (inactive),0.441 (inactive) and -0.142 (inactive),0.0793 (inactive) and -1.37 (inactive),-0.964 and -1.77,-0.281 and -0.306,0.059 and -0.285,-0.242 and -0.089,0.439 and -0.117,0.232 (inactive) and 1.81 (inactive),0.235 and -0.328,0.61 (inactive) and -0.257 (inactive),0.436 (inactive) and -1.63 (inactive),-0.28 (inactive) and -1.54 (inactive),0.328 (inactive) and -2.34 (inactive),0.138 and 0.185,-2.35 (inactive) and -2.11 (inactive),-0.998 (inactive) and -1.12 (inactive),-1.51 and -0.778
CO[C@@H]1C=CCC(=O)N2CCC[C@H]2C(=O)OC[C@H](C)C(=O)OC[C@H]1C,-0.0492,0.0002 (inactive),-0.789 (inactive),-0.113 (inactive),-0.192 (inactive),-0.69,-0.186,0.772,1.63,1.64,0.813 (inactive),-0.0536,-0.393 (inactive),-0.25 (inactive),-0.355 (inactive),0.0084 (inactive),0.0533,-0.773 (inactive),0.208 (inactive),0.221
